# Measured values taken from article PMC4336329 (PLoS ONE, 2015).
# In all, about 310,000 compounds went through this assay and about 14,000 (4.5%) showed an effect of 50% or more. Effects have a minus sign here. Shown is part of a subset that was picked to be rich in strong results.
# Molecular target: human ether-à-go-go-related gene (hERG) potassium channel (human, UniProt Q12809)
# Test: primary screen, population patch clamp on CHO cells stably expressing hERG; higher = less effect of the substance
# 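Further: peak tail current of the secondary pulse compared with the same well before compound.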
# Sequence of human ether-à-go-go-related gene (hERG) potassium channel (Q12809 whole entry, looked up): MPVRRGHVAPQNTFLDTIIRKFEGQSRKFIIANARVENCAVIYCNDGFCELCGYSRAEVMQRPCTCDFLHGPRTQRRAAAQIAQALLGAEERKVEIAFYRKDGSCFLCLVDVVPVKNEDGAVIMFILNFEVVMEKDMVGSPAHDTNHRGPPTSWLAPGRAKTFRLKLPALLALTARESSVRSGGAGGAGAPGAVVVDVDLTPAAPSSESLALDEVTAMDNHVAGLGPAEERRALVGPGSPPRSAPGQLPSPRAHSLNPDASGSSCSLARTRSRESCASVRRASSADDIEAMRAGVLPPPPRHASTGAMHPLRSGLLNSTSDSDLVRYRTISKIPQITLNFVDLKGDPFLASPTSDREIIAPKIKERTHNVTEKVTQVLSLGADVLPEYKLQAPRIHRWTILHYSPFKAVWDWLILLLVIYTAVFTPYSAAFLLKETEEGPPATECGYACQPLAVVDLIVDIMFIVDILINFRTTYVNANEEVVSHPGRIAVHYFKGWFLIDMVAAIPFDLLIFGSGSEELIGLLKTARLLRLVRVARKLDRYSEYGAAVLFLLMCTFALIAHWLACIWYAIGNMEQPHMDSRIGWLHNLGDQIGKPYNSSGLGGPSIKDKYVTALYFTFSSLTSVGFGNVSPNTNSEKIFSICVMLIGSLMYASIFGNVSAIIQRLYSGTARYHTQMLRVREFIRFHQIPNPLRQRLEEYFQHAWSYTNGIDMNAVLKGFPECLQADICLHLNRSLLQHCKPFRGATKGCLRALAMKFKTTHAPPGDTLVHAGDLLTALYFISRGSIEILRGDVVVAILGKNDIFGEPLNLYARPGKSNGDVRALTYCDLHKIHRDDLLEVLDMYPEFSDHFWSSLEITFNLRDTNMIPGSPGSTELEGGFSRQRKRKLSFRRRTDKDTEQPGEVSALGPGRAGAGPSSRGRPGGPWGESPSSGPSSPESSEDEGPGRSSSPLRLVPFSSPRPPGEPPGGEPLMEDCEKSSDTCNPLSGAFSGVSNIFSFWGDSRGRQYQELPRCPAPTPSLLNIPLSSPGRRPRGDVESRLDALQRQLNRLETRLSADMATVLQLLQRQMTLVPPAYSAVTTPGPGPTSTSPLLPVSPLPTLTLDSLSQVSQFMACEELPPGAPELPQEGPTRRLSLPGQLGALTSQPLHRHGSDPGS
row,SMILES,"hERG current change (%, negative = inhibition) at 10uM"
1,CCN1CC(CN(C)Cc2nc(-c3ccc(OC)c4ccccc34)oc2C)CC1=O (centres unmarked),-37.2%
2,COc1ccc(S(=O)(=O)N2CCCCC2)cc1NC(=O)CCc1nc2ccccc2c(=O)[nH]1,0.795%
3,CCOC(=O)N1CCC(N2Cc3cccc(C(=O)N4CCN(c5cccc(C)c5C)CC4)c3C2=O)CC1,-36.7%
4,CCOC(=O)c1cc2c(=O)n3cccc(C)c3nc2n(CCCOC)c1=NC(=O)c1cccnc1,-78.6%
5,CN(CCCC(=O)Nc1ccncc1)S(=O)(=O)c1ccc(Cl)cc1,-53.8%
6,Cl.NC1=NC(c2cccc(Cl)c2)N(CCc2ccc(F)cc2)C(N)=N1 (centres unmarked),15.6%
7,O=[N+]([O-])c1cccc(S(=O)(=O)Nc2ccc(S(=O)(=O)Nc3nccs3)cc2)c1,13.9%
8,CCCn1c(=N)c(C(=O)NCc2ccc3c(c2)OCO3)cc2c(=O)n3cccc(C)c3nc21,-76.5%
9,CC1(c2ccc(OC(F)F)cc2)NC(=O)N(CC(=O)Nc2ccc3c(c2)OCO3)C1=O (centres unmarked),-36.5%
10,OC(CN1CCCCC1)Cn1c2ccc(Cl)cc2c2cc(Cl)ccc21 (centres unmarked),-29.6%
11,CCOc1ccc(S(=O)(=O)N2CCOCC2)cc1NS(=O)(=O)c1ccc(OC)c([N+](=O)[O-])c1,-41.7%
12,CN(Cc1ccccc1)C(=O)c1nc2ccccn2c1CNCCOc1cccnc1,-31%
13,O=C(CN1N=C(c2ccccc2)CCC1=O)NCc1ccco1,0.243%
14,COc1ccc(C(=O)Nc2ncc(C)s2)cc1S(=O)(=O)N1CCCC1,17.5%
15,CCOC(=O)c1c(NC(=O)C(C)N2CCN(C(=O)c3ccco3)CC2)sc2c1CCCC2 (centres unmarked),-56.1%
16,Cc1ccnc(NS(=O)(=O)c2ccc(NC(=O)Cc3ccc(Cl)cc3)cc2)n1,14.3%
17,COc1cc(OC)cc(C(=O)N[C@H](C(=O)OCC(=O)Nc2cccc(F)c2)C(C)C)c1,-5.55%
18,COc1ccc(-c2cc(C3CCN(C(=O)OC(C)(C)C)CC3)[nH]n2)cc1,-26.4%
19,Cn1c(=O)n(Cc2ccccc2Br)c2ccccc21,-10.3%
20,CC(C)Cn1c(N)c(C(=O)COC(=O)CCc2nc3ccccc3s2)c(=O)n(C)c1=O,-69.3%
21,COc1ccc(CCCc2nnc(SCC(=O)Nc3ccc(OC)cc3)o2)cc1,17.7%
22,CCCCn1c(=O)[nH]c(=O)c2c1nc(-c1ccc(C(F)(F)F)cc1)n2C,3.8%
23,O=[N+]([O-])c1ccc(N2CCOCC2)cn1,15.4%

row,SMILES,"hERG current change (%, negative = inhibition) at 10uM"
1,COc1ccc(N(C(=O)c2ccco2)S(=O)(=O)c2ccccc2)cc1,-44.3%
2,CN(C)/C=N/c1ncc(C(=O)c2ccccc2)s1,1.48%
3,N#CCCn1[nH]c(-c2ccccc2)cc1=O,5.16%
4,COc1cccc(CCNC(=O)c2ccc(OC)c(OC3CCN(C(C)C)CC3)c2)c1,-57.4%
5,CCCCC(c1nnnn1C1CCCC1)N1CCN(C(=O)c2ccco2)CC1.Cl (centres unmarked),-47%
6,CCn1c(=O)c2c(nc(SCC(=O)NCC3CCCO3)n2C)n(C)c1=O (centres unmarked),-0.794%
7,O=C(C1CCN(S(=O)(=O)c2cnc[nH]2)CC1)N1CCN(c2ccc([N+](=O)[O-])cc2)CC1,-1.78%
8,Cn1c(N2CCCC2)nc2c1c(=O)n(Cc1cccc(F)c1)c(=O)n2C,-19.6%
9,Cc1cccc(-c2noc(-c3ccno3)n2)c1,-53%
10,Cc1ccc(C(=O)N/C(=C\c2cccnc2)C(=O)N2CCCC2)cc1,-1.72%
11,CCc1nc(NCCC(C)C)c(C#N)c2c1CCCC2,23.4%
12,CNC(=O)c1ccsc1NC(=O)CCS(=O)(=O)c1ccc(Cl)cc1,-18.1%
13,CCn1c(NCc2ccc(N(C)C)cc2)nc2ccccc21,-41.2%
14,COC(=O)C(C(=O)OC)C(C[N+](=O)[O-])c1ccc(OC)c(OC)c1 (centres unmarked),-22.7%
15,O=C(Nc1ccc(S(=O)(=O)Nc2nccs2)cc1)C1CC(=O)N(c2ccc(Cl)cc2)C1 (centres unmarked),0.55%
16,COc1ccccc1C(=O)NCC(=O)NNC(=O)C1COc2ccccc2O1 (centres unmarked),2.49%
17,COc1ccc(CNCc2cc3c(C(C)(C)C)nn(-c4ccccc4)c3[nH]c2=O)cc1,-24%
18,O=C1CC(=O)Nc2cc(S(=O)(=O)N3CCN(c4ccc([N+](=O)[O-])cc4)CC3)ccc2N1,-66.8%
19,O=C(NCC(c1cccnc1)N1CCN(c2ccc(F)cc2)CC1)C1CCCCC1 (centres unmarked),-45.5%
20,O=S(=O)(N/N=C\c1cn(-c2ccccc2)nc1-c1ccccc1)c1ccccc1,5.42%
21,CCn1c(C(C)NC(=O)c2cccc(C)c2)nc2ccccc21 (centres unmarked),-19.6%
22,Cc1ccc(S(=O)(=O)N(CC2CO2)c2cc(Cl)ccc2Cl)cc1 (centres unmarked),-6.93%
23,CC(C)NCCCOc1ccc(C(C)(C)c2ccccc2)cc1.O=C(O)C(=O)O,7.21%

row,SMILES,"hERG current change (%, negative = inhibition) at 10uM"
1,CCn1c(CSc2nncn2-c2ccc(OC)cc2)nc2cc(S(=O)(=O)N(C)C)ccc21,-14.5%
2,CC(=O)N1CCC2(CC1)CC(=O)c1cc(Cl)ccc1O2,-55.2%
3,CCOC(=O)c1[nH]c2ccc(OC)cc2c1N=CN(C)C,-7.13%
4,CCN(CC)CCN(C(=O)c1ccc(S(=O)(=O)N(CC)c2ccccc2)cc1)c1nc2c(OC)ccc(OC)c2s1.Cl,-27%
5,CCc1ccc(N(C(=O)c2csnn2)C(C(=O)NC(C)(C)C)c2cccnc2)cc1 (centres unmarked),4.59%
6,CCSc1ncnc2c(C#N)c3n(c12)CCCCC3,-23.8%
7,CN(C)CCCN(C(=O)COc1ccc(Cl)cc1)c1nc2cc3c(cc2s1)OCCO3.Cl,-55%
8,COC(=O)c1cc(S(=O)(=O)N2CCN(c3ccc(F)cc3)CC2)c[nH]1,16.9%
9,CCn1c(SCC(=O)Nc2ccc(C)cc2)nnc1-c1ccccn1,-59.1%
10,COc1ccc2nc(SCc3cccc(C)c3)nc(C)c2c1,-10.9%
11,CCOc1ccc(OCc2ccc(C(=O)N3CCc4ccccc4C3)o2)cc1,-10.4%
12,O=S(=O)(Nc1ccccc1O)c1cccc2cccnc12,8.14%
13,Cc1ccc(OCCNC(=O)CCNS(=O)(=O)c2ccc(Br)cc2)cc1,15.7%
14,O=C(CCn1c(=O)[nH]c2ccccc2c1=O)NCCCN1CCN(c2cccc(Cl)c2)CC1,-65.4%
15,CC(=O)Nc1c2c(nn1-c1ccccc1C)CS(=O)C2 (centres unmarked),18.7%
16,CCCN1CCC(N(CCc2ccccc2)Cc2ccccc2)CC1,-72.2%
17,Cc1noc(/C=C/c2cccs2)c1S(=O)(=O)N1CCC(C(=O)NCCCN2CCC(C)CC2)CC1,-83.7%
18,CCN(CC)CCNC(=O)c1cc(Nc2ccc(OC)c(OC)c2)nc2ccccc12,-23.8%
19,CN(CCCOc1ccccc1Br)Cc1ccccc1,-22.1%
20,Cc1ccc(OCCC(=O)NNC(=O)c2nn(C)c(=O)c3ccccc23)cc1,-33.1%
21,CCN(CC)CCN(C(=O)c1ccc2c(c1)OCCO2)c1nc2cc(C)cc(C)c2s1.Cl,-69.9%
22,O=C(N/N=C\c1cccc(F)c1)c1ccc(Cn2cc(Br)c([N+](=O)[O-])n2)o1,-33.9%
23,Cc1ccc(-c2nnc(SCc3ccc(C#N)cc3)n2Cc2ccco2)cc1,-20.6%

row,SMILES,"hERG current change (%, negative = inhibition) at 10uM"
1,Cc1ccccc1NC(=O)C(C)O/N=C/c1cccc([N+](=O)[O-])c1 (centres unmarked),-38.7%
2,CCN(C(=S)Nc1cccc(C)c1)c1ccccc1,13.2%
3,Cc1ccc(S(=O)(=O)N2[C@@H](c3cccc(Cl)c3)C(C(=O)O)=CC[C@H]2c2cccc(Cl)c2)cc1,3.05%
4,COc1cccc(N2CCN(C(=O)c3ccc(CS(=O)c4ccccc4Cl)o3)CC2)c1 (centres unmarked),-30.8%
5,CC(C)CC(=O)Nc1c2c(nn1-c1cccc(Cl)c1)CS(=O)(=O)C2,-40.8%
6,COCCn1c(SCC(=O)N2CCc3ccccc3C2)nc2ccccc2c1=O,-43.8%
7,Cc1ccc(C(=O)c2c3ccccc3[n+]([O-])n2CCC(=O)O)cc1,14.4%
8,O=C(/C=C/c1ccccc1Cl)Nc1ccncc1,-3.65%
9,O=C(CN(Cc1ccc(Cl)cc1)C(=O)c1csnn1)NCc1ccc(F)cc1,-66.6%
10,O=C(O)C1CC=C(Cl)CC1C(=O)NCc1ccccc1 (centres unmarked),6.61%
11,COc1cc(O)c(C(CC(=O)N2CCOCC2)c2ccc3c(c2)OCO3)c(OC)c1 (centres unmarked),7.98%
12,C=CCN1C(=O)C(O)(CC(=O)c2ccc(OC)cc2OC)c2cc(Br)ccc21 (centres unmarked),-3.68%
13,O=c1[nH]c(CN2CCOCC2)nc2cc(Cl)ccc12,-10.4%
14,Cc1ccc(NC(=S)NCc2ccccc2Cl)c(C)c1,2.81%
15,COc1ccc(CCn2c(C(C)C)nc3c(c(=O)c4ccccc4n3C)c2=O)cc1,-30%
16,CCC(=O)c1ccc(N2CCN(C(=O)c3ccc(Br)cc3)CC2)c(F)c1,-16%
17,CC1CCCCN1S(=O)(=O)c1ccc(C(=O)N(CCCN(C)C)c2nc3cc4c(cc3s2)OCO4)cc1.Cl (centres unmarked),-81.1%
18,COc1ccc(-c2csc(NC(=O)CSCC(=O)Nc3cc(C)on3)n2)cc1OC,1.07%
19,O=C(NCCc1cn[nH]c1)C1CCC(=O)N(CCc2cccc(F)c2)C1 (centres unmarked),25.1%
20,OCCCc1cn(CC2CCCCC2)nn1,2.61%
